Among the data in PubChem BioAssay (EPA / NIEHS) are outcome and AC50 values, retold here.

Experiment [1] has as its system zebrafish Estrogen Receptor (ER2a), gene 317734. The experiment in a line: ATG_zfER2a_XSP2: Attagene TRANS-FACTORIAL Multi-Species (XSP2) HepG2 Assay for zebrafish Estrogen Receptor (ER2a) (AID 2283818).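 Further: hits raise reporter mRNA so AC50 reflects activation of zebrafish ER2a.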 An outline of the steps: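 Multiplexed trans-reporter readout: RT-PCR then capillary electrophoresis of reporter transcripts after 24 h compound treatment. Human HepG2 carries transfected zebrafish ER2a-Gal4 chimera; 3 nM 6-alpha-fluorotestosterone plus 1.5 nM norgestrel present. Induction scored against DMSO.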

Experiment [2] has as its system chicken Androgen Receptor (AR), gene 422165. The experiment in a line: ATG_chAR_XSP2: Attagene TRANS-FACTORIAL Multi-Species (XSP2) HepG2 Assay for chicken Androgen Receptor (AR) (AID 2283819).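 Further: hits raise reporter mRNA above DMSO so potency is for activation.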 The essentials: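 Readout is reporter mRNA induction via RT-PCR/capillary electrophoresis after 24 h chemical exposure, positive direction relative to DMSO. Transiently transfected HepG2 express chimeric chicken AR–GAL4; AR stimulated by 3 nM 6-alpha-fluorotestosterone and 1.5 nM norgestrel.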

The test system of experiment [3] is zebrafish Estrogen Receptor (ER2b), gene 317733. The experiment in a line: ATG_zfER2b_XSP2: Attagene TRANS-FACTORIAL Multi-Species (XSP2) HepG2 Assay for zebrafish Estrogen Receptor (ER2b) (AID 2283823).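 Further: fitted upward as reporter gain over DMSO so potency reflects activation.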 The essentials: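 Cells used were HepG2, transiently transfected with chimeric nuclear receptor-Gal4 reporter units. After 24 h of chemical treatment, reporter transcripts were amplified by RT-PCR, labelled and sized by capillary electrophoresis, with induction analysed relative to DMSO.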

The subject of experiment [4] is zebrafish Androgen Receptor (AR), gene 100005148. The experiment in a line: ATG_zfAR_XSP2: Attagene TRANS-FACTORIAL Multi-Species (XSP2) HepG2 Assay for zebrafish Androgen Receptor (AR) (AID 2283825).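 Further: hits raise reporter mRNA above DMSO so AC50 reflects agonist-type gain.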 The essentials: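 After 24 h compound exposure in medium with 3 nM 6-alpha-fluorotestosterone plus 1.5 nM norgestrel, HepG2 cells carrying zebrafish AR–GAL4 reporter constructs were assessed for reporter mRNA gain by RT-PCR and capillary electrophoresis.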

Experiment [5] has as its system frog Estrogen Receptor (ER2), gene 100174814. Nature of the experiment: ATG_frER2_XSP2: Attagene TRANS-FACTORIAL Multi-Species (XSP2) HepG2 Assay for frog Estrogen Receptor (ER2) (AID 2283828). The essentials:
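Induction of reporter mRNA, baseline set by DMSO, is the endpoint. The panel was run in transfected HepG2 cells over 24 h, with 3 nM 6-alpha-fluorotestosterone and 1.5 nM norgestrel present to stimulate androgen receptor.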

The target in experiment [6] is Nuclear receptor subfamily 1 group I member 2 (Mus musculus) (UniProt O54915). Nature of the experiment: ATG_mPXR_XSP2: Attagene TRANS-FACTORIAL Multi-Species (XSP1) HepG2 Assay for mouse Pregnane X Receptor (PXR) (AID 2283831). An outline of the steps: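 Reporter transcripts were quantified by RT-PCR, FAM primer extension, HpaI digestion and capillary electrophoresis after 24 h of chemical exposure in transiently transfected HepG2 cells carrying chimeric receptor-GAL4 constructs; DMSO served as baseline.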
Nuclear receptor subfamily 1 group I member 2 (Mus musculus), sequence (O54915 whole entry, looked up, the tested form may be a part): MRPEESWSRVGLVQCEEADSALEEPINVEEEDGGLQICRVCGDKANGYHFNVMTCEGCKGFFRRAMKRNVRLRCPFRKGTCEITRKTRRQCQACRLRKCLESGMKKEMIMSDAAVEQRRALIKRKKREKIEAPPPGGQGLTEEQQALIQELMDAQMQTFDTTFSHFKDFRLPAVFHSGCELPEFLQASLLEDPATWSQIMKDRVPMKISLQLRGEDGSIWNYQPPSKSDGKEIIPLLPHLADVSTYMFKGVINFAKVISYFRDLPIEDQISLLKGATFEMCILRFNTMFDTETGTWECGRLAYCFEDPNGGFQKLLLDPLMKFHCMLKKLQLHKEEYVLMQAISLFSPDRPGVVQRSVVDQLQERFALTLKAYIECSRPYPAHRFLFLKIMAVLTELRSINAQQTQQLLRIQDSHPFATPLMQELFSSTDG

Experiment [7] has as its system zebrafish Peroxisome Proliferator-activated Receptor gamma (PPARg), gene 557037. The experiment in a line: ATG_zfPPARg_XSP2: Attagene TRANS-FACTORIAL Multi-Species (XSP2) HepG2 Assay for zebrafish Peroxisome Proliferator-activated Receptor gamma (PPARg) (AID 2283833).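 Further: actives increase reporter signal over DMSO so AC50 reflects activation.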 An outline of the steps: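 Multi-species TRANS format in HepG2, 24 h dosing; medium also contained 3 nM 6-alpha-fluorotestosterone and 1.5 nM norgestrel to stimulate androgen receptor. Zebrafish PPARg-GAL4 induced reporter mRNA was measured by RT-PCR/capillary electrophoresis.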

A short description of experiment [8]: ATG_M_61_XSP2: Attagene TRANS-FACTORIAL Multi-Species (XSP2) HepG2 Assay for M61 Transcription Factor (Internal Marker) (AID 2283835; active means hit-call score of the fitted dose curve at least 0.9, where 1 is the maximum; inactive means score below 0.9;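 further: active means a rise in signal above the DMSO baseline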). The essentials:
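Signal was mRNA induction detected as fluorescence after RT-PCR and capillary electrophoresis, analysed in the gain direction with DMSO as baseline. HepG2 cells transiently carrying reporter constructs received chemicals for 24 h.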

The target in experiment [9] is frog Thyroid hormone Receptor alpha (TRa), thra-a (gene 397942) (UniProt P15204). Nature of the experiment: ATG_frTRa_XSP2: Attagene TRANS-FACTORIAL Multi-Species (XSP2) HepG2 Assay for frog Thyroid hormone Receptor alpha (TRa) (AID 2283839). An outline of the steps: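 Transfect HepG2 with multiple reporter units (GAL4-UAS), dose chemical, incubate 24 h. Isolate RNA, reverse-transcribe, PCR-amplify reporter, label with 6-FAM by primer extension, digest with HpaI, run capillary electrophoresis; induction scored against DMSO.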
frog Thyroid hormone Receptor alpha (TRa), thra-a (gene 397942), sequence (P15204 whole entry, looked up, the tested form may be a part): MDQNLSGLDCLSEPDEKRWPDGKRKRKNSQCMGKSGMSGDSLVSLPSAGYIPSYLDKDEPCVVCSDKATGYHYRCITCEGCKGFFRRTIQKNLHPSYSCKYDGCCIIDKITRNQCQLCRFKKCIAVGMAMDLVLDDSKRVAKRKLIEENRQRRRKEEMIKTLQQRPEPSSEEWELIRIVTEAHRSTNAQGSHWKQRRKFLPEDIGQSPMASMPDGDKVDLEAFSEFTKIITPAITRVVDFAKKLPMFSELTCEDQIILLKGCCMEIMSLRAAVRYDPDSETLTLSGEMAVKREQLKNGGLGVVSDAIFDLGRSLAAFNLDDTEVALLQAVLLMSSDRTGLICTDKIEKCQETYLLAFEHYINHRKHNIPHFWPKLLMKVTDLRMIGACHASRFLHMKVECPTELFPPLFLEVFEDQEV

Experiment [10] concerns Sodium/Iodide Symporter (NIS), SLC5A5 (gene 6528). The experiment in a line: CPHEA_Stoker_NIS_Inhibition_RAIU: CPHEA's Radioactive Iodide Uptake (RAIU) Assay for Sodium/Iodide Symporter (NIS) Inhibition, Stoker and Laws Labs (AID 2283841). The essentials:
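Iodide uptake read as CPM of intracellular 125I (final 329 pM) after 2 h room-temperature exposure in HEPES-buffered HBSS, pH 7.4. Human NIS-expressing HEK293T cells; six concentrations 0.001–100 uM, 0.5% DMSO, normalised to DMSO wells.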

In experiment [11] the test system is frog Androgen Receptor (AR), gene 399456. The experiment in a line: ATG_frAR_XSP2: Attagene TRANS-FACTORIAL Multi-Species (XSP2) HepG2 Assay for frog Androgen Receptor (AR) (AID 2283824).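 Further: reporter mRNA from GAL4-UAS units driven by Xenopus AR-Gal4 chimera; actives raise reporter signal above DMSO so AC50 reflects agonist-like induction.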 An outline of the steps: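 Reporter transcript induction, read by RT-PCR with fluorescent capillary electrophoresis, in human liver HepG2 cells carrying an exogenous Xenopus AR-Gal4 fusion and GAL4-driven reporters; chemical exposure 24 hours, activity scored upward against DMSO controls.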

In experiment [12] the target is Estrogen receptor (Homo sapiens) (UniProt P03372). Nature of the experiment: ATG_hERa_XSP2: Attagene TRANS-FACTORIAL Multi-Species (XSP2) HepG2 Assay for human Estrogen Receptor (ERa) (AID 2283827). An outline of the steps:
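Trans-activation of exogenous human ERa-Gal4 chimera read in HepG2 as reporter transcript after 24 h exposure; medium included 3 nM 6-alpha-fluorotestosterone and 1.5 nM norgestrel. Quantified by RT-PCR with capillary electrophoresis, positive-direction fitting against DMSO.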

For experiment [13], the target named is Peroxisome proliferator-activated receptor gamma (Homo sapiens) (UniProt P37231). Nature of the experiment: ATG_hPPARg_XSP2: Attagene TRANS-FACTORIAL Multi-Species (XSP2) HepG2 Assay for human Peroxisome Proliferator-activated Receptor gamma (PPARg) (AID 2283829).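 Further: actives raise reporter mRNA above DMSO so AC50 reflects PPARg activation.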 The essentials:
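After transfecting HepG2 with GAL4-UAS reporter constructs, cells are dosed for 24 h; total RNA is reverse-transcribed, PCR-amplified, FAM-labeled, HpaI-digested and resolved by capillary electrophoresis. Activity is measured as mRNA induction relative to DMSO.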

In experiment [14] the target is zebrafish Thyroid Hormone Receptor alpha (TRa), thraa (gene 30670) (UniProt Q98867). Nature of the experiment: ATG_zfTRa_XSP2: Attagene TRANS-FACTORIAL Multi-Species (XSP1) HepG2 Assay for zebrafish Thyroid Hormone Receptor alpha (TRa) (AID 2283832).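 Further: actives raise zebrafish TRa-Gal4 reporter transcript above DMSO baseline.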 An outline of the steps:
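Chimeric zebrafish TRa-Gal4 activity read in transfected human HepG2 as GAL4-UAS reporter transcripts, 24 h post-dose, via RT-PCR with labeled primer extension and capillary electrophoresis. Medium also carries 3 nM 6-alpha-fluorotestosterone and 1.5 nM norgestrel; DMSO baseline.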

Experiment [15] deals with zebrafish Thyroid Hormone Receptor beta (TRb), thrb (gene 30607) (UniProt Q9PVE4). The experiment in a line: ATG_zfTRb_XSP2: Attagene TRANS-FACTORIAL Multi-Species (XSP1) HepG2 Assay for zebrafish Thyroid Hormone Receptor beta (TRb) (AID 2283836). An outline of the steps:
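Reporter transcripts measured by RT-PCR, 6-FAM labelling, HpaI digestion and capillary electrophoresis after 24 h chemical exposure. Human HepG2 cells carry an exogenous zebrafish TRb-GAL4 chimera; medium included 3 nM 6-alpha-fluorotestosterone plus 1.5 nM norgestrel.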

The target of experiment [16] is human Thyroid hormone Receptor alpha (TRa), THRA (gene 7067) (UniProt P10827). Nature of the experiment: ATG_hTRa_XSP2: Attagene TRANS-FACTORIAL Multi-Species (XSP2) HepG2 Assay for human Thyroid hormone Receptor alpha (TRa) (AID 2283838). An outline of the steps: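 Reporter transcripts were read by RT-PCR with fluorescent primer extension, HpaI digestion and capillary electrophoresis. These came from HepG2 cells carrying multiplexed TRa-Gal4 TRANS constructs, harvested 24 hours after dosing. The medium also held 6-alpha-fluorotestosterone (3 nM) and norgestrel (1.5 nM), and increases were fitted against DMSO.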
human Thyroid hormone Receptor alpha (TRa), THRA (gene 7067), sequence (P10827 whole entry, looked up, the tested form may be a part): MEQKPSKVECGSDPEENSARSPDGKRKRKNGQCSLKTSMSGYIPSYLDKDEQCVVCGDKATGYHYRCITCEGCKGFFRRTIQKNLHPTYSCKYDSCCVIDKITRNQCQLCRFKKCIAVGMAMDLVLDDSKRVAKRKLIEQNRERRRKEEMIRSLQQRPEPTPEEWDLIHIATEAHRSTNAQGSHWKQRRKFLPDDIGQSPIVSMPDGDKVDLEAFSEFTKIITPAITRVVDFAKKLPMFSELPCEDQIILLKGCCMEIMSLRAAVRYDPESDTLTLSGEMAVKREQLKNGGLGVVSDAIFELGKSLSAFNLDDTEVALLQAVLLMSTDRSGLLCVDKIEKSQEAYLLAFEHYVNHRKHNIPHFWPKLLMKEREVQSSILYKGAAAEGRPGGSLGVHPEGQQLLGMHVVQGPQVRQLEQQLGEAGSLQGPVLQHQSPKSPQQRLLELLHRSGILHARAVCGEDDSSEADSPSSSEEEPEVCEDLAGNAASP

The target in experiment [17] is human Thyroid hormone Receptor beta (TRb), THRB (gene 7068) (UniProt P10828). The experiment in a line: ATG_hTRb_XSP2: Attagene TRANS-FACTORIAL Multi-Species (XSP2) HepG2 Assay for human Thyroid hormone Receptor beta (TRb) (AID 2283840).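 Further: actives raise reporter mRNA so potency reflects agonist-like gain of signal.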 The essentials:
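Transient transfection of human HepG2 with multi-species NR-Gal4/GAL4-UAS reporter constructs; 24 h compound treatment; RNA isolation, reverse transcription, PCR and HpaI digest; capillary electrophoresis of labeled fragments; activity fitted upward versus DMSO.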

The nature of experiment [18]: ATG_M_19_XSP2: Attagene TRANS-FACTORIAL Multi-Species (XSP2) HepG2 Assay for M32 Transcription Factor (Internal Marker) (AID 2283822). An outline of the steps: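 Internal background marker in a multi-species nuclear receptor TRANS panel: transfected HepG2 cells exposed 24 h, with 3 nM 6-alpha-fluorotestosterone and 1.5 nM norgestrel present. Readout is RT-PCR of reporter transcripts resolved by capillary electrophoresis, gain-of-signal versus DMSO.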

Where “and” joins values, the source holds several entries; their conditions need not be identical. Equal entries are not always repeated. Inconclusive results are not listed. A structure can be active in one record and inactive in another. Calls of active or inactive are those of the source. How the source made its calls, unless noted: active means hit-call score of the fitted dose curve at least 0.9, where 1 is the maximum; inconclusive means response in the unintended direction; inactive means score below 0.9.

One may read the AC50 as the concentration at which the activity in the assay is half-maximal.

Peroxisome proliferator-activated receptor gamma (Homo sapiens), sequence (P37231 whole entry, looked up, the tested form may be a part): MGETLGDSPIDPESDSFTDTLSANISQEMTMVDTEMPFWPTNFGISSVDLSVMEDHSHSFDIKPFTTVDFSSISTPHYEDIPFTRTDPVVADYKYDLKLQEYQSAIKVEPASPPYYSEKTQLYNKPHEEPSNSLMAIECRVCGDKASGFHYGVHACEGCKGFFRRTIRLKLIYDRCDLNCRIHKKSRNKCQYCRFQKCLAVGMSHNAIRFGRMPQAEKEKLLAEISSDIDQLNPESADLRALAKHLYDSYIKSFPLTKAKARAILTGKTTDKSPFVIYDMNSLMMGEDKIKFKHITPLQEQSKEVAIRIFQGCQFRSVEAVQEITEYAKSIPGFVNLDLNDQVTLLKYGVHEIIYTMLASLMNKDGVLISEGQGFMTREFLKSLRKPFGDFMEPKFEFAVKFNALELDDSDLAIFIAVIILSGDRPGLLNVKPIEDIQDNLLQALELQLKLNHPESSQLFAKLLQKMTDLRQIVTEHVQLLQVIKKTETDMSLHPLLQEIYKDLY
Estrogen receptor (Homo sapiens), sequence (P03372 whole entry, looked up, the tested form may be a part): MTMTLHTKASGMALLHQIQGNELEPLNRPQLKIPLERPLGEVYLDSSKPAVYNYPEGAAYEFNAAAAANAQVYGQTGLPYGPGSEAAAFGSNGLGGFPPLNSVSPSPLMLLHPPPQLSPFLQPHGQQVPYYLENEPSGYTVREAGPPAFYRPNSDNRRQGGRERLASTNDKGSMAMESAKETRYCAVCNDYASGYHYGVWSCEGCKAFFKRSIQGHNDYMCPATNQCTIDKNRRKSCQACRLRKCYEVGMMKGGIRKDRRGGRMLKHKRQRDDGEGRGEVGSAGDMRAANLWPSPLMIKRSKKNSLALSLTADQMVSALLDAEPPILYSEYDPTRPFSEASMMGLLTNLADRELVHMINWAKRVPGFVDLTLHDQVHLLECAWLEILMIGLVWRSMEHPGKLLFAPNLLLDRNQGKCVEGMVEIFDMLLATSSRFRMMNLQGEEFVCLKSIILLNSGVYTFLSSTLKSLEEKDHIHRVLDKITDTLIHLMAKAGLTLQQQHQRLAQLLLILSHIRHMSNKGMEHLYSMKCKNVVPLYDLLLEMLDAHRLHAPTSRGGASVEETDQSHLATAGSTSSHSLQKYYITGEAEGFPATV
zebrafish Thyroid Hormone Receptor beta (TRb), thrb (gene 30607), sequence (Q9PVE4 whole entry, looked up, the tested form may be a part): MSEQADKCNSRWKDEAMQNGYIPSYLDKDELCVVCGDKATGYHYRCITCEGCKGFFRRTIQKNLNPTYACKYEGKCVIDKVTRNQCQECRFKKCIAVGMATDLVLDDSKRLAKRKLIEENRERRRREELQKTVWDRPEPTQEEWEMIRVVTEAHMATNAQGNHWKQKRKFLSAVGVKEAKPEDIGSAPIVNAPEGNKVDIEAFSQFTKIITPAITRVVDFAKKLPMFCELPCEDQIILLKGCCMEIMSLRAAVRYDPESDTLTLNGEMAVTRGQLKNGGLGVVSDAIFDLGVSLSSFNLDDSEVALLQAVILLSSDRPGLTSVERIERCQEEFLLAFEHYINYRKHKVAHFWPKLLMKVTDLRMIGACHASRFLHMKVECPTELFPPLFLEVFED
zebrafish Thyroid Hormone Receptor alpha (TRa), thraa (gene 30670), sequence (Q98867 whole entry, looked up, the tested form may be a part): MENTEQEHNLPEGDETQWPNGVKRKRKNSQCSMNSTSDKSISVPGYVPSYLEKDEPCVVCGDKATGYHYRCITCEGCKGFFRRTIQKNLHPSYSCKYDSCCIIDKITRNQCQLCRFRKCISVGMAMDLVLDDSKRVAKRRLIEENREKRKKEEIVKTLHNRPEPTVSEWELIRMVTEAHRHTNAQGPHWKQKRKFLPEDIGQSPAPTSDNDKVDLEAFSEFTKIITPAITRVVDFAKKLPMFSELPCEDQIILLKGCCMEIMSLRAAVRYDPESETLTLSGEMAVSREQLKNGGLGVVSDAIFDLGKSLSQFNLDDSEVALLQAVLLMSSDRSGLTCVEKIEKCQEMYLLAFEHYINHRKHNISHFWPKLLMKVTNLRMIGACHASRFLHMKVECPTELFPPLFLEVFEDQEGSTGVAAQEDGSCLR
human Thyroid hormone Receptor beta (TRb), THRB (gene 7068), sequence (P10828 whole entry, looked up, the tested form may be a part): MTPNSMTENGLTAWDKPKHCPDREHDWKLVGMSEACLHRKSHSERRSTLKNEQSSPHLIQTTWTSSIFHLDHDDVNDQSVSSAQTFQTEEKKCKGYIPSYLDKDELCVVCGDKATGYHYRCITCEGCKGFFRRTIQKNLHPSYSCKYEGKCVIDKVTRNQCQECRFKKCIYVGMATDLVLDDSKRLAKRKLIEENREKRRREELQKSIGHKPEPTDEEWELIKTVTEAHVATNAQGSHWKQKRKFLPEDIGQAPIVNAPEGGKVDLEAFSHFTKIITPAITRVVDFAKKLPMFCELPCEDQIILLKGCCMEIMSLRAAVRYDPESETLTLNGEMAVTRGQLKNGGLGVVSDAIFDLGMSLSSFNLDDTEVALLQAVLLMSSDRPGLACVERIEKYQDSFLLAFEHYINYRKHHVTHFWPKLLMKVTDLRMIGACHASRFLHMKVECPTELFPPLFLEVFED

Consider `CCCCC(CC)COC(=O)c1ccccc1C(=O)O` (stereo not drawn), for which the result in experiment [1], in [2], in experiment [4], in experiment [8] and in [9] was inactive. Moreover, the AC50 in experiment [3] was 48.9 µM (active); in [5] it was 33.2 µM (active); in experiment [6] it was 3.81 µM (active); in [7] it was 59.8 µM (active).

For `CCCCCOC(=O)COc1cc(N2C(=O)C3=C(CCCC3)C2=O)c(F)cc1Cl`, in experiment [10], the outcome was inactive.

Consider `CCOC(=O)C(C)Oc1ccc(Oc2cnc3cc(Cl)ccc3n2)cc1` (stereo not drawn), for which the outcome in experiment [10] was inactive.

Take `CCCCOCCOCCOCc1cc2c(cc1CCC)OCO2`: in [10], the result was inactive.

In the case of `CCOC(=O)COc1cc(-n2ncc(C(F)(F)F)c(C)c2=O)c(F)cc1Cl`, in [10], the result was inactive.

For the molecule `CCOC(=O)C(C)Oc1ccc(Oc2nc3ccc(Cl)cc3o2)cc1` (stereo not drawn), in experiment [10], the result was inactive.

As to `CC(=O)[C@H]1CC[C@H]2[C@@H]3CCC4=CC(=O)CC[C@]4(C)[C@H]3CC[C@]12C`, in experiment [10], the AC50 is 84.4 µM (active).

Consider `C#C[C@]1(O)CC[C@H]2[C@@H]3CCC4=CC(=O)CC[C@@H]4[C@H]3CC[C@@]21CC`, for which the AC50 is 318 nM (active) in experiment [1]; 0.651 µM (active) in experiment [3]; 208 nM (active) in experiment [11]; 114 nM (active) and 35.2 nM (active) in experiment [12]; 1.44 µM (active) in [17]. The call in experiment [1], in experiment [3], in [4], in experiment [5], in experiment [13] and in experiment [6] was inactive. Further, the molecule was called inactive in experiment [14], in experiment [7], in [8], in [15], in experiment [16] and in experiment [9].

As to `CCCCOC(=O)C(C)Oc1ccc(Oc2ccc(C(F)(F)F)cn2)cc1` (stereo not drawn), the outcome in experiment [10] was inactive.

For the molecule `CCOC(=O)NCCOc1ccc(Oc2ccccc2)cc1`, the half-maximal activity concentration (AC50) in [10] is 40.2 µM (active).

Consider `C#CCOC(=O)[C@@H](C)Oc1ccc(Oc2ncc(Cl)cc2F)cc1`, for which the result in experiment [10] was inactive.

With `CC(=O)S[C@@H]1CC2=CC(=O)CC[C@]2(C)[C@H]2CC[C@@]3(C)[C@@H](CC[C@@]34CCC(=O)O4)[C@H]12`, the result in experiment [1], in experiment [18], in experiment [12], in experiment [5], in experiment [13] and in [14] was inactive. The outcome in [8], in experiment [15], in [16], in experiment [9] and in experiment [17] was inactive. For the same molecule, the AC50 in experiment [3] was 74 µM (active); in experiment [6], 0.483 µM (active).
